Measurements: PubChem BioAssay AID743314 (Broad Institute, 2014)
Measured potencies and affinities stand elsewhere. Records with an inconclusive call do not appear. Active and inactive are the calls of the source.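 Rule for the calls: active = fitted half-maximal concentration no higher than twice the top tested dose, in every repeat run; inconclusive = repeat runs disagree, poor fit, or flat partial inhibition; inactive = the rest.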

molecular target: Endoplasmic reticulum aminopeptidase 1 (Homo sapiens) (UniProt Q9NZ08); assay: inhibition of human ERAP1 enzyme activity – biochemical, cherry-pick, set 2, plate reader, dose response (AID 743314); settings: Recombinant ERAP1, Leu-AMC fluorescence, 60 min; series mostly up to 11 µM
Sequence (Q9NZ08 whole entry, looked up): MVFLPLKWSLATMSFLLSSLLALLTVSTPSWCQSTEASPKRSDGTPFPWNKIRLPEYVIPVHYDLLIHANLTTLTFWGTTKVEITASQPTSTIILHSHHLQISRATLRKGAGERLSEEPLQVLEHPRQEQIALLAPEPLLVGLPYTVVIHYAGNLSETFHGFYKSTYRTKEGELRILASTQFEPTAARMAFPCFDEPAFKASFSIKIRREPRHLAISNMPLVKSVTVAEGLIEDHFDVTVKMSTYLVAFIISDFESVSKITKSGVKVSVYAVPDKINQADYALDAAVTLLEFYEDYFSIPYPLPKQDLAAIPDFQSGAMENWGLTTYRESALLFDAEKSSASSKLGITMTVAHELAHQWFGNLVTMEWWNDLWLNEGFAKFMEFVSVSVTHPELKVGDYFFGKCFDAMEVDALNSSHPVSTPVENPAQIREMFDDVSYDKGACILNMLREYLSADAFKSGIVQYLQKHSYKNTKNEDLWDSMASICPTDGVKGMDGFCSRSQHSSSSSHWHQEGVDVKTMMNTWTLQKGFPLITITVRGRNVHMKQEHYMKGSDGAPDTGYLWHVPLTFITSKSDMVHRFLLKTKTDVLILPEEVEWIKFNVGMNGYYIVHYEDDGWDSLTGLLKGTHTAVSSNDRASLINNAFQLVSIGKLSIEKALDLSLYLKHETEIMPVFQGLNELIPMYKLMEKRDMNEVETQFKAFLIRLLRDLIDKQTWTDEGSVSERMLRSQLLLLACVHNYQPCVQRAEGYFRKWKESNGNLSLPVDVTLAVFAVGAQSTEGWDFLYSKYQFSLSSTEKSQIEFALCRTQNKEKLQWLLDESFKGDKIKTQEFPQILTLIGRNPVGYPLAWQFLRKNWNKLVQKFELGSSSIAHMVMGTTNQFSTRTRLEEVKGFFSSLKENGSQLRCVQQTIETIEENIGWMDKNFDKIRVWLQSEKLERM

outcome, inactive:
COc1ccc(C(=O)NCc2nnc(SCCOc3ccccc3)n2C)cc1
CN1CCN(S(=O)(=O)c2ccc(C3CCCCC3)cc2)CC1
COCCN(C(=O)COC(=O)CNC(=O)c1cccs1)c1c(N)n(Cc2ccccc2)c(=O)[nH]c1=O
COCCN(CC(=O)Nc1cccc(C)c1C)C(=O)CN1C(=O)NC2(CCCCC2)C1=O
COc1ccc(CN(C)C(=O)CCCNC(=O)c2ccc(Cl)cc2)cc1
C[C@@H]1CCCCO[C@H](CN(C)C)[C@@H](C)CN([C@H](C)CO)C(=O)c2cc(NS(=O)(=O)c3ccc(Cl)cc3)ccc2O1
Cc1ccc(-c2cc(C(=O)N3CCCC3)c3ccccc3n2)s1
CN(C)C(=O)c1cccc(-c2ccc3c(c2)[C@H]2[C@H](CCN2Cc2nccs2)[C@@H](CO)N3)c1
CN(CC(=O)Nc1cccc(F)c1)C(=O)CCc1nc2ccccc2c(=O)[nH]1
O=C(CC1CC1)N1[C@H](CO)[C@H](c2ccccc2)C12CN(Cc1cc(F)ccc1F)C2
CCOc1ccccc1OCCCC(=O)Nc1ccc(S(=O)(=O)Nc2cc(C)nc(C)n2)cc1
N=c1c(S(=O)(=O)c2ccccc2)cc2c(=O)n3ccccc3nc2n1CCCN1CCOCC1
Cc1cccc(NC(=O)Nc2ccc3c(c2)C(=O)N(C)[C@H]2CC[C@H](CC(=O)O)O[C@H]2CO3)c1
Cc1ccc(NC(=O)C2CCCN2C(=O)c2cccs2)c(C)c1 (stereo not given)
C[C@H](CO)N1C[C@H](C)[C@@H](CN(C)C(=O)Nc2ccccc2)Oc2ccc(NC(=O)c3ccncc3)cc2C1=O
CCOC(=O)C1CCN(S(=O)(=O)c2ccc3c(c2)CC(=O)N3C)CC1
COc1ccc(CN(C)C[C@@H]2OCCCC[C@H](C)Oc3ccc(NS(=O)(=O)c4cccs4)cc3C(=O)N([C@H](C)CO)C[C@H]2C)cc1
Cc1noc(C)c1NC(=O)N(C)C[C@@H]1Oc2c(NC(=O)Nc3ccccc3)cccc2C(=O)N([C@H](C)CO)C[C@@H]1C
C/C=C/c1ccc([C@H]2[C@@H](CO)N(C(=O)CC)[C@@H]2CNCC2CCCCC2)cc1
COCC(=O)N1CCC2(CC1)CN(Cc1ccccc1F)[C@H](CO)c1[nH]c3cc(OC)ccc3c12
CN1CCN(S(=O)(=O)c2cccc(C(=O)N(C)CC(=O)Nc3ccc(F)c(F)c3F)c2)CC1
C[C@H](CO)N1C[C@H](C)[C@H](CN(C)C)OCCCC[C@H](C)Oc2ccc(NS(=O)(=O)c3ccc(Cl)cc3)cc2C1=O
COc1ccc([N+](=O)[O-])cc1NS(=O)(=O)c1cccc(C(=O)O)c1
COc1cccc(CN(C)Cc2cc(=O)oc3cc(O)c(Cl)cc23)c1
CCOC(=O)c1[nH]c2ccc(Br)cc2c1NC(=O)CCN1CCOCC1
